Source: PubChem BioAssay (Tox21)
Results filed as inconclusive are left out. Where a call stands in place of a potency, no number is given. The source made the active and inactive calls. Calls follow the shape of the dose curve; as a rule, active = well fitted cell-killing curve with a large enough effect in the repeat runs; inconclusive = weak or mixed curves, or effect the other way; inactive = flat fitted curve, though single readings scatter.

Legend:
[1] = cAMP Responsive Elements (CRE) small molecule antagonists, cell-based qHTS assay: qHTS cell viability counter screen (AID 2060913); settings: CRE-bla HEK293T viability, CellTiter-Glo luminescence, 5 h; series mostly up to 92.4 µM; also: nearly all actives have a fitted effect of over 40% in size
How it was run: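 HEK293T CRE-bla, 2,000 cells/well, 18 h preincubation; cpd in DMSO + NKH477 0.25 uM final, 3 h 37 C/5% CO2; LiveBLAzer 2 h RT, then CellTiter-Glo 30 min RT, luminescence.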

[2] = cAMP Responsive Elements (CRE) small molecule agonists, cell-based qHTS assay: qHTS cell viability counter screen (AID 2060914); settings: CRE-bla HEK293T viability, CellTiter-Glo luminescence, 5 h; series mostly up to 92.4 µM; also: nearly all actives have a fitted effect of over 50% in size
How it was run: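 Cytotoxicity was measured as ATP luminescence (CellTiter-Glo, 30 min at room temperature) in the same wells as the CRE-bla FRET read-out. HEK293T CRE-bla cells had 3 h compound exposure at 37C/5% CO2.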

Row | Structure (SMILES) | Potency [1] | Potency [2]
1 | C=C(C)C(=O)OCCOc1ccccc1 | inactive | inactive
2 | O=C1c2ccccc2C(=O)N1SC1CCCCC1 | inactive | inactive
3 | C[N+](C)(C)CC(O)CC(=O)[O-] (configuration not stated) | inactive | inactive
4 | CO[C@@H]1[C@H](OC(=O)/C=C/C=C/C=C/C=C/C(=O)O)CC[C@]2(CO2)[C@H]1[C@@]1(C)O[C@@H]1CC=C(C)C | inactive | inactive
5 | CNCc1cc(F)ccc1Oc1ccc(Cl)c(Cl)c1 | inactive | inactive
6 | COc1ccc(C(=O)N2CCN(CC(=O)N3CCOCC3)CC2)cc1 | inactive | inactive
7 | CC(C)C(O)(c1ccc(OC(F)(F)F)cc1)c1cncnc1 (configuration not stated) | inactive | inactive
8 | CCCCNCCCC | inactive | inactive
9 | CNC(=O)c1ccccc1 | inactive | inactive
10 | CCCCCCc1ccc(O)cc1O | inactive | inactive
11 | CC(COC(C)(C)C)OCCCO (configuration not stated) | inactive | inactive
12 | COC(=O)C1=C(C)NC(C)=C(C(=O)OCCc2ccc(N3CCN(C(c4ccccc4)c4ccccc4)CC3)cc2)C1c1cccc([N+](=O)[O-])c1 (configuration not stated) | inactive | inactive
13 | Nc1ccc(Oc2cccc(Oc3ccc(N)cc3)c2)cc1 | inactive | inactive
14 | CCC(CC)C(=O)O | inactive | inactive
15 | CCOc1ccc(NS(=O)(=O)c2ccc(N)cc2)nn1 | inactive | inactive
16 | Cc1oc(-c2ccccc2)nc1CCC(=O)c1ccc(CC2SC(=O)NC2=O)cc1 (configuration not stated) | inactive | inactive
